Experimental data from PubChem BioAssay AID1159580 (chemical genetic matrix, 2015).
Among all 5,500 compounds or so, about 2,000 (36%) were called active. Roughly 18% stayed inconclusive and do not appear here. No stated cut-off is given here; in the data, active means normalized growth mostly below about 0.91 (no sharp cut-off); inconclusive means no clear call, values can overlap the other calls; inactive means mostly above about 0.92. This is one part of the list.

Assay: chemical genetic growth profiling, strain panel (AID 1159580);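 further: tested at 20 µM; growth read once vehicle control cultures reached saturation at 30 °C; 1 = growth at the plate median or of vehicle wells; lower values mean less growth of the strain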
Details: growth OD

Measured: normalized growth

CNC(=O)O/N=C\C(C)(C)SC
inactive: S. cerevisiae deletion strains, locus YJR043C, strain POL32, hits give low values 1.03 | S. cerevisiae deletion strains, locus YJR075W, strain HOC1, hits give low values 1.02 | S. cerevisiae deletion strains, locus YKL009W, strain mrt4, hits give low values 1.02 | S. cerevisiae deletion strains, locus YKL068W, hits give low values 0.998 | S. cerevisiae deletion strains, locus YKL085W, strain MDH1 (second series), hits give low values 0.996 | S. cerevisiae deletion strains, locus YKL085W, strain MDH1, hits give low values 0.996 | S. cerevisiae deletion strains, locus YKL160W, strain elf1, hits give low values 1 | S. cerevisiae deletion strains, locus YKL190W, strain CNB1, hits give low values 0.991 | S. cerevisiae deletion strains, locus YKR001C, strain vps1, hits give low values 1.01 | S. cerevisiae deletion strains, locus YKR026C, strain gcn3, hits give low values 1 | S. cerevisiae deletion strains, locus YKR091W, strain srl3, hits give low values 1 | S. cerevisiae deletion strains, locus YLL001W, strain dnm1, hits give low values 0.988 | S. cerevisiae deletion strains, locus YLL026W, hits give low values 0.997 | S. cerevisiae deletion strains, locus YLL041C, strain sdh2, hits give low values 1 | S. cerevisiae deletion strains, locus YLR027C, strain aat2, hits give low values 1.01 | S. cerevisiae deletion strains, locus YLR039C, strain RIC1, hits give low values 1.02 | S. cerevisiae deletion strains, locus YLR058C, strain SHM2, hits give low values 1.01 | S. cerevisiae deletion strains, locus YLR102C, strain apc9, hits give low values 0.986 | S. cerevisiae deletion strains, locus YLR221C, strain rsa3, hits give low values 1.01 | S. cerevisiae deletion strains, locus YLR258W, strain gsy2, hits give low values 0.996 | S. cerevisiae deletion strains, locus YLR262C, strain YPT6 (second series), hits give low values 1.01 | S. cerevisiae deletion strains, locus YLR262C, strain YPT6, hits give low values 1.06 | S. cerevisiae deletion strains, locus YLR268W, strain sec22, hits give low values 0.991 | S. cerevisiae deletion strains, locus YLR320W, strain mms22, hits give low values 0.999 | S. cerevisiae deletion strains, locus YLR330W, strain CHS5, hits give low values 1.01 | S. cerevisiae deletion strains, locus YLR342W, strain FKS1 (second series), hits give low values 1 | S. cerevisiae deletion strains, locus YLR342W, strain FKS1, hits give low values 1 | S. cerevisiae deletion strains, locus YLR357W, strain rsc2, hits give low values 0.986 | S. cerevisiae deletion strains, locus YLR370C, strain arc18, hits give low values 1.01 | S. cerevisiae deletion strains, locus YLR371W, strain rom2, hits give low values 0.978 | S. cerevisiae deletion strains, locus YLR384C, strain iki3, hits give low values 0.991 | S. cerevisiae deletion strains, locus YLR418C, strain cdc73, hits give low values 1.01 | S. cerevisiae deletion strains, locus YML016C, strain PPZ1, hits give low values 1.01 | S. cerevisiae deletion strains, locus YML032C, strain rad52, hits give low values 0.993 | S. cerevisiae deletion strains, locus YML120C, strain ndi1, hits give low values 1.01 | S. cerevisiae deletion strains, locus YML124C, strain tub3, hits give low values 0.996 | S. cerevisiae deletion strains, locus YMR058W, strain fet3, hits give low values 1.01 | S. cerevisiae deletion strains, locus YMR078C, strain ctf18, hits give low values 0.992 | S. cerevisiae deletion strains, locus YMR125W, strain sto1, hits give low values 0.996 | S. cerevisiae deletion strains, locus YMR129W, hits give low values 1.01 | S. cerevisiae deletion strains, locus YMR205C, strain PFK2, hits give low values 0.975 | S. cerevisiae deletion strains, locus YMR223W, strain ubp8, hits give low values 0.995 | S. cerevisiae deletion strains, locus YMR231W, strain pep5, hits give low values 1 | S. cerevisiae deletion strains, locus YMR263W, strain SAP30, hits give low values 1.01 | S. cerevisiae deletion strains, locus YMR307W, strain GAS1, hits give low values 1.02 | S. cerevisiae deletion strains, locus YNL067W, strain RPL9B, hits give low values 1.01 | S. cerevisiae deletion strains, locus YNL071W, strain lat1, hits give low values 1.01 | S. cerevisiae deletion strains, locus YNL128W, strain TEP1, hits give low values 1.01 | S. cerevisiae deletion strains, locus YNL153C, strain GIM3, hits give low values 1 | S. cerevisiae deletion strains, locus YNL209W, strain ssb2, hits give low values 1.01 | S. cerevisiae deletion strains, locus YNL233W, strain BNI4, hits give low values 1.02 | S. cerevisiae deletion strains, locus YNL248C, strain rpa49, hits give low values 0.992 | S. cerevisiae deletion strains, locus YNL250W, strain rad50, hits give low values 0.989 | S. cerevisiae deletion strains, locus YNL271C, strain bni1, hits give low values 0.992 | S. cerevisiae deletion strains, locus YNL298W, strain CLA4, hits give low values 0.983 | S. cerevisiae deletion strains, locus YNL307C, strain MCK1, hits give low values 0.989 | S. cerevisiae deletion strains, locus YNL322C, strain KRE1 (second series), hits give low values 0.999 | S. cerevisiae deletion strains, locus YNL322C, strain KRE1, hits give low values 1.01 | S. cerevisiae deletion strains, locus YNR049C, strain mso1, hits give low values 1 | S. cerevisiae deletion strains, locus YNR052C, strain pop2, hits give low values 0.987 | S. cerevisiae deletion strains, locus YOL006C, strain TOP1, hits give low values 1.1 | S. cerevisiae deletion strains, locus YOL012C, strain htz1 0.971 | S. cerevisiae deletion strains, locus YOL147C, strain pex11, hits give low values 0.981 | S. cerevisiae deletion strains, locus YOR001W, strain rrp6, hits give low values 1.01 | S. cerevisiae deletion strains, locus YOR061W, strain CKA2, hits give low values 1 | S. cerevisiae deletion strains, locus YOR069W, strain VPS5, hits give low values 0.998 | S. cerevisiae deletion strains, locus YOR070C, strain gyp1, hits give low values 1 | S. cerevisiae deletion strains, locus YOR080W, strain dia2, hits give low values 0.996 | S. cerevisiae deletion strains, locus YOR083W, strain WHI5, hits give low values 0.999 | S. cerevisiae deletion strains, locus YOR106W, strain vam3, hits give low values 0.996 | S. cerevisiae deletion strains, locus YOR136W, strain idh2, hits give low values 1.01 | S. cerevisiae deletion strains, locus YOR144C, strain elg1, hits give low values 0.983 | S. cerevisiae deletion strains, locus YOR184W, strain ser1, hits give low values 1 | S. cerevisiae deletion strains, locus YOR265W, strain rbl2, hits give low values 1.03 | S. cerevisiae deletion strains, locus YOR270C, strain vph1, hits give low values 1 | S. cerevisiae deletion strains, locus YOR290C, strain snf2, hits give low values 0.994 | S. cerevisiae deletion strains, locus YOR316C, strain cot1, hits give low values 0.987 | S. cerevisiae deletion strains, locus YPL051W, strain arl3, hits give low values 1 | S. cerevisiae deletion strains, locus YPL055C, strain LGE1, hits give low values 1.05 | S. cerevisiae deletion strains, locus YPL078C, strain atp4, hits give low values 1 | S. cerevisiae deletion strains, locus YPL106C, strain sse1, hits give low values 0.996 | S. cerevisiae deletion strains, locus YPL240C, strain hsp82, hits give low values 1.01 | S. cerevisiae deletion strains, locus YPL241C, strain CIN2, hits give low values 0.999 | S. cerevisiae deletion strains, locus YPR119W, strain clb2, hits give low values 0.986 | S. cerevisiae deletion strains, locus YPR141C, strain kar3, hits give low values 0.996 | S. cerevisiae deletion strains, locus YPR163C, strain tif3, hits give low values 0.983 | S. cerevisiae deletion strains, locus YPR167C, strain met16, hits give low values 0.99 | S. cerevisiae deletion strains, strain wtn01, hits give low values 0.997 | S. cerevisiae strains, strain wild type, hits give low values 1
